Compounds with a hit are over-represented: about 2.4% of the library has one in this group of screens.
UHRF1 binding: human UHRF1 methylated DNA binding inhibitors; AID 687016; UHRF1 binding to methylated oligo, TR-FRET; Q96T88; inhibition, % at 4.4 µM; 370,000 tested, 0.75% active; in the data active means inhibition above about 21%;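 further: UHRF1 SRA domain binding a hemimethylated CpG hairpin DNA probe; 0% = median of test compound wells and 100% = reference inhibitor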
Target sequence (Q96T88 whole entry, looked up, the tested form may be a part): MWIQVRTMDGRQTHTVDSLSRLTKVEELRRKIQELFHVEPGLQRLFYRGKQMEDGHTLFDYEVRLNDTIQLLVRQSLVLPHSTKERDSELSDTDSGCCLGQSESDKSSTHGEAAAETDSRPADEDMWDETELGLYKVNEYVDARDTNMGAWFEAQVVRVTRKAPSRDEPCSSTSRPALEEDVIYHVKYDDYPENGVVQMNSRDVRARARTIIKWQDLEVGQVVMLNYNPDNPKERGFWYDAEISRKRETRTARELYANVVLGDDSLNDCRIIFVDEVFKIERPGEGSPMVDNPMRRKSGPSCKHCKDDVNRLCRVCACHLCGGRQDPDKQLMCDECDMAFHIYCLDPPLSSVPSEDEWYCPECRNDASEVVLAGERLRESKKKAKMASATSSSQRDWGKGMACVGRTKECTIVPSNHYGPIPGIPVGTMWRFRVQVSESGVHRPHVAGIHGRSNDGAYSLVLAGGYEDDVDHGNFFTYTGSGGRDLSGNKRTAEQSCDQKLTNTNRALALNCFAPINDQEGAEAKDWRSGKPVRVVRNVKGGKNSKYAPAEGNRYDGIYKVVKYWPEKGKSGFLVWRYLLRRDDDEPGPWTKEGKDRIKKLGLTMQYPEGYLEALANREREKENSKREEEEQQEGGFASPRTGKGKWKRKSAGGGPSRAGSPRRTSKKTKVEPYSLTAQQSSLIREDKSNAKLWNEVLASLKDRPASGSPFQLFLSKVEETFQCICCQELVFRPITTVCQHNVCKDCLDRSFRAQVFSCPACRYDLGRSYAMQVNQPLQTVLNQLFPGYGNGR
PLC-beta3 inh: PLC-beta3 (human) inhibition, primary screen. AID 720704. 370,000 tested, 0.18% active. Purified PLC-beta3, fluorogenic substrate, fluorescence. inhibition, % at 12.2 µM;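 further: 0% = median of compound wells on plate and 100% = full blocker control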
PLC-gamma1 inh: inhibitors of human phospholipase C gamma1. inhibition, % at 12.2 µM. 370,000 tested, 0.84% active. purified PLC-gamma1, fluorogenic substrate, fluorescence. AID 720700; in the data active means inhibition above about 9.5%
MBD2 inh: inhibitors of human MBD2 binding to methylated oligonucleotide; Q9UBB5; TR-FRET; inhibition, % at 4.4 µM; 370,000 tested, 0.31% active; AID 686964; in the data active means inhibition above about 13%
LEDGF integ inh: blocks HIV-1 LEDGF/p75-dependent DNA integration; TR-FRET IN-LEDGF/p75 DNA integration, Eu/Cy5; inhibition, % at 3.7 µM; 370,000 tested, 0.64% active; AID 743269;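 active means inhibition above the screen-wide mean plus 3 SD, cut at about 13% in these data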;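 further: signal is the Cy5 over europium emission ratio at 671 and 618 nm; 0% = plate median of compound wells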
PLCg1 ctr: PLC-gamma1 inhibition, counter-screen for PLC-beta3 hits; shares compounds with PLC-gamma1 inh; purified PLC-gamma1, fluorogenic substrate, fluorescence; inhibition, % at 12.3 µM; 3,300 tested, 3.1% active; in the data active means inhibition above about 9.5%
PLCbeta3 conf: confirmation of human PLC-beta3 inhibitors; inhibition, % at 12.3 µM; 3,300 tested, 1% active; AID 743261; purified PLC-beta3, fluorogenic substrate fluorescence; shares compounds with PLC-gamma1 inh
The depositor's hits bear a star; / = no result shown. Unless noted, no stated cut-off is given here; in the data, active means inhibition above about 11%; inactive means the rest.

SMILES	UHRF1 binding	PLC-beta3 inh	PLC-gamma1 inh	MBD2 inh	LEDGF integ inh	PLCg1 ctr	PLCbeta3 conf
O=C(Cn1c(=O)oc2ccccc21)Nc1ccc(Cl)cc1	-0.4	-0.9	10.6*	-2.2	-0.2	-2.6	3.7
CCn1nc(C)c(CN2CCN(Cc3ccsc3)C(CCO)C2)c1C (stereo not drawn)	7.6	-2.8	10.0*	-2.1	7.9	-0.5	1.1
CC1=C(C(=O)Nc2ccccn2)C(c2ccc(Br)cc2)NC(=S)N1 (stereo not drawn)	2.5	5.1	14.9*	2.9	7.9	-2.1	-2.1
O=C(/C=C/c1ccc(Cl)cc1)N1CCN(c2c(Cl)cccc2[N+](=O)[O-])CC1	4.4	10.4	17.0*	3.5	1.9	-7.2	1.7
Cc1ccc(Cn2cc(COC(=O)Nc3ccc(F)cc3)nn2)cc1	3.2	0.1	0.9	-0.9	2.7	/	/
O=C(c1cccc(S(=O)(=O)N2CCCCC2)c1)N(CCc1ccccc1)Cc1ccccc1	1.7	-2.1	1.8	3.7	2.9	/	/
Cc1nc2ccccn2c1C(=O)NCc1ccc2c(c1)OCO2	0.5	0.5	10.2*	-6.3	-1.1	-5.2	-2.3
O=C(c1cccc(S(=O)(=O)N2CCOCC2)c1)N(CCO)Cc1ccccc1	-1.0	0.2	10.2*	0.4	1.2	-4.8	-1.3
Cc1ccc(COc2coc(CO)cc2=O)cc1	6.3	11.6*	8.1	-5.6	0.1	-7.5	-3.3
COC(=O)C1=C(C)N(Cc2cccc(C(F)(F)F)c2)C(=NCC2CC2)NC1c1ccc(F)cc1 (stereo not drawn)	1.1	-2.1	-0.2	-0.2	-3.1	/	/
C=CC[C@@]1(c2ccccc2)Oc2ccccc2-c2nc3ccccc3nc21	-0.1	-55.0	-36.0	3.1	1.1	/	/
COc1cccc(CNCCO)c1OCc1ccccc1Cl	8.2	3.2	11.0*	-2.4	1.2	-3.7	-3.9
O=c1c2c([nH]c3ccccc13)CCCC2	0.4	1.7	7.8	0.1	-1.0	/	/
Cc1cc(C)cc(-c2c(C(=O)c3ccc(Br)cc3)[nH]c(N)c2C(=O)NCc2ccc(Cl)cc2)c1	-0.1	-14.3	-8.8	3.2	-3.7	/	/
CSCCC(NC(=O)c1ccc(Cl)cc1Cl)C(=O)N1CCN(C(=O)c2ccccc2)CC1 (stereo not drawn)	3.8	-10.6	11.2*	2.1	-4.0	-0.3	2.4
COc1ccccc1N1CCN(N=Cc2ccccc2Br)CC1	2.4	2.6	4.9	6.6	2.2	/	/
CCN(c1ccccc1)S(=O)(=O)c1ccc(Cl)c(C(=O)NCC2CCCO2)c1 (stereo not drawn)	2.5	-2.7	12.5*	-1.3	7.4	-5.6	-2.3
Cc1ccc2c(c1)C1CS(=O)(=O)N(Cc3ccc(F)cc3)CN1C2 (stereo not drawn)	-4.8	-11.1	-9.0	1.7	1.1	/	/
CCCCC(=O)Nc1cc(NC(=O)CCCC)cc(C(=O)O)c1	2.4	5.7	15.1*	-0.8	3.4	-5.2	0.2
C#CCn1c(S(=O)(=O)Cc2ccc(C)cc2)nc(-c2ccccc2)c1-c1ccccc1	-2.4	-2.2	10.0*	4.3	-0.5	1.1	-5.6
O=C(c1ccccc1)N1CCN(C2CCCCCC2)CC1	0.7	3.5	13.9*	-1.9	3.5	-1.7	1.7
CCOC(=O)c1csc(-c2sccc2Br)n1	2.0	0.7	14.0*	-0.5	1.6	-3.7	-4.0
Cc1ccc(SCc2ccc(C(=O)Nc3cccc([N+](=O)[O-])c3)cc2)cc1	-2.3	1.3	-0.4	3.4	-1.2	/	/
COc1ccc(CN2CCCC(C(=O)N3CCCC3)C2)c(OC)c1OC (stereo not drawn)	2.1	7.0	11.2*	3.9	8.5	1.3	3.3
COc1ccc([C@H]2OC(=O)C[C@H]2C(=O)N2CCN(c3ccccc3C(F)(F)F)CC2)cc1OC	-3.7	2.6	-0.9	-3.9	-1.9	/	/
SMILES	UHRF1 binding	PLC-beta3 inh	PLC-gamma1 inh	MBD2 inh	LEDGF integ inh	PLCg1 ctr	PLCbeta3 conf
CCOC(=O)[C@@H](CCc1ccccc1)N[C@@H](C)C(=O)N1CCC[C@H]1C(=O)O	1.1	2.5	-2.2	2.4	-2.4	/	/
CCCCCn1c(SCC2CCCO2)nc2cc(C(=O)N3CCC(C(N)=O)CC3)ccc2c1=O (stereo not drawn)	3.9	1.3	9.6*	-0.9	5.2	-10.2	-7.2
Cc1ccc(CNC(=O)C(C)OC(=O)c2ccco2)cc1 (stereo not drawn)	5.9	2.4	12.8*	7.0	2.6	3.5	2.3
COc1ccc(-c2nnc(SCC(=O)NN=C(C)c3cccc4ccccc34)n2-c2ccc(C)cc2)cc1	-2.0	0.0	2.1	-4.1	1.1	/	/
CCNC(=S)NNC(=O)c1csc(C)c1	-0.1	7.8	-1.4	2.5	0.3	/	/
Cc1ccc(S(=O)(=O)N2CCOCC2)cc1NC(=O)CNCC1CCCCC1	0.5	5.4	10.3*	-0.6	7.3	-4.9	-1.4
Cc1ccccc1C(=O)NNC(=O)C(=O)N1CCCCC1	1.8	2.8	10.3*	-5.4	3.4	-5.8	-3.2
Cc1sc2nc(SCC(=O)OC(C)C)n(C)c(=O)c2c1C	1.6	-1.1	7.6	-1.7	0.5	/	/
c1cc(CNCC2CCCO2)ccn1 (stereo not drawn)	4.4	3.7	1.1	1.7	1.6	/	/
O=C(NCCc1ccccc1)C1CCN(S(=O)(=O)c2cccc3nonc23)CC1	0.7	-39.2	10.8*	-1.4	1.0	-6.4	-3.1
O=C(OCC#CCSc1nnc(-c2cccc3ccccc23)o1)c1ccc(C(F)(F)F)cc1	1.9	-1.2	3.1	-2.6	2.1	/	/
NC(N)=NC(N)=Nc1ccc(SC(F)(F)F)cc1	5.4	2.3	10.9*	7.6	3.0	7.7	2.3
Cc1ccc(-n2nnnc2-c2cnc(-c3cccnc3)nc2C(F)(F)F)cc1	-0.5	9.9	10.5*	-6.7	-0.3	-2.9	-6.2
CC(=O)N1CCN(C(=O)c2ccc(Oc3ccccc3)cc2)CC1	1.7	3.0	4.6	-1.2	4.7	/	/
COC(=O)[C@]12CCCCC=C1N(Cc1ccc(Cl)cc1Cl)C(=O)[C@H](CC(=O)N1CCC(c3ccccc3)CC1)C2	1.3	-5.3	12.2*	7.2	-4.4	7.1	2.6
O=C(c1ccccc1)c1ccc(OCC(O)CN2CCN(S(=O)(=O)N3CCCCC3)CC2)cc1 (stereo not drawn)	1.3	0.8	2.8	-2.9	2.8	/	/
C/C(=N/NC(=O)c1cc(-c2cccc([N+](=O)[O-])c2)n[nH]1)c1cccc(O)c1	0.1	7.5	14.1*	0.0	7.1	-2.4	-2.4
O=C(NCc1ccccc1)c1ccc(C(=O)NCc2ccccc2)cc1	-3.0	1.2	4.6	3.4	0.9	/	/
CCOC(=O)[C@]12CCCCC/C=C\1N(Cc1ccc(OC)cc1)C(=O)[C@H]2CC(=O)N1CCCC1	0.6	0.4	3.5	-1.8	-3.3	/	/
O=C(C1CCCN(S(=O)(=O)c2cccc3nonc23)C1)N1CCN(c2cccc(Cl)c2)CC1 (stereo not drawn)	5.0	-1.7	1.4	2.0	-4.3	/	/
